“And” between values parts separate entries of the source, which are not always exact repeats. Equal entries are not always repeated. Results filed as inconclusive are left out. Some compounds were tested as several samples or in several runs, with calls that do not always agree. The source made the active and inactive calls. Rule for the calls, unless noted: active = hit-call score of the fitted dose curve at least 0.9, where 1 is the maximum; inconclusive = response in the unintended direction; inactive = score below 0.9. Peptide text beside a SMILES is read from it.

System in one experiment: not listed separately
Kind of experiment: CCTE_Shafer_MEA_dev_per_network_spike_spike_percent: CCTE's Neural Network Formation Assay for Percent of Spikes in a Network Spike, Shafer Lab (AID 2284054; active = hit-call score of the fitted dose curve at least 0.9, where 1 is the maximum; inactive = score below 0.9). Summed up:
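Rat primary cortical cultures, 1.5 x 10^5 cells/well on MEA. Continuous compound exposure d0–12, medium/compound renewed DIV 5, 9. Network-spike spike % (0.05 s peak window), AUC over 4 recordings, DMSO baseline.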
As to `Cc1noc(NS(=O)(=O)c2ccc(N)cc2)c1C`, the call was inactive.

As to `CCCCNS(=O)(=O)c1ccccc1`, the compound was classed as inactive.

On to `Cc1c(C(=O)c2c[nH]n(C)c2=O)ccc(S(C)(=O)=O)c1C1=NOCC1`, for which the result was inactive.

For the compound `COC(=O)[C@H](Cc1ccccc1)NC(=O)[C@@H](N)CC(=O)O` (H-Asp-Phe-OMe), the result was inactive.

`C[N+](C)(C)CCCNS(=O)(=O)C(F)(F)C(F)(F)C(F)(F)C(F)(F)C(F)(F)C(F)(F)C(F)(F)C(F)(F)F`: the AC50 was 2.55 µM (active) and the compound was called inactive.

The next experiment has as its system DIO3 (gene 1735). The experiment is described as follows: CCTE_GLTED_hDIO3: CCTE's human Deiodinase 3 (DIO3) Inhibition Assay, Great Lakes Toxicology and Ecology Division (GLTED) Lab (AID 2284055).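 Note: potency is for inhibition seen as loss of released iodide signal.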 Summed up: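 Enzyme activity is tracked as iodide release from substrate by recombinant human DIO3 over 3 h with chemical present. A second Sandell-Kolthoff step converts iodide to an absorbance signal, fitted relative to DMSO.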
In the case of `CCCCCCCCCCCCc1ccc(O)cc1`, the AC50 was 11.2 µM (active).

As for `CCCCCCCOC(=O)c1ccc(O)cc1`, the AC50 was 80.8 µM (active).

Consider `CCCCCCCCCCCCCCCCCCOS(=O)(=O)O`, for which the AC50 is 3.04 µM (active).

Take `C/C=C/C=C/CCCCCCCO`: the AC50 was 16.4 µM (active).

Consider `O=C(O)c1cc(O)c2ccccc2c1O`, for which the AC50 was 54.1 µM (active).

For `CCCCC/C=C\C/C=C\CCCCCCCC(=O)O`, the AC50 is 16.9 µM (active).

As to `O=c1c(O)c(-c2ccc(O)cc2O)oc2cc(O)cc(O)c12`, the AC50 was 33.5 µM (active).

System in a further experiment: not listed separately
Kind of experiment: CCTE_Shafer_MEA_dev_LDH: CCTE's Lactate Dehydrogenase Assay for Cytotoxicity in the Neural Network Formation Assay, Shafer Lab (AID 2284068).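 Note: exposure for twelve days from plating with re-dosing on DIV 5 and 9.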 Summed up:
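Cytotoxicity companion to network-formation recordings: rat cortical neurons received compound over 12 days of development, re-dosed at DIV 5 and 9 feeds. Viability was inferred from LDH enzyme activity relative to DMSO.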
For the compound `Cc1noc(NS(=O)(=O)c2ccc(N)cc2)c1C`, the compound was classed as inactive.

As to `CCCCNS(=O)(=O)c1ccccc1`, the result was inactive.

`COC(=O)[C@H](Cc1ccccc1)NC(=O)[C@@H](N)CC(=O)O` (H-Asp-Phe-OMe): the call was inactive.

For the compound `C[N+](C)(C)CCCNS(=O)(=O)C(F)(F)C(F)(F)C(F)(F)C(F)(F)C(F)(F)C(F)(F)C(F)(F)C(F)(F)F`, the AC50 was 15 µM (active).

System in another experiment: not listed separately
The experiment is described as follows: CCTE_Shafer_MEA_acute_AB: CCTE's Alamar Blue Assay for Cytotoxicity in the Neural Acute Assay, Shafer Lab (AID 2284069).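 Note: active compounds lower the viability signal compared with DMSO wells.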 Summed up: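 Metabolic activity in chemically exposed rat cortical neurons (MEA cultures, day 13/15 post-plating) measured via CellTiter Blue resazurin reduction, 544/590 nm fluorescence; fitted relative to DMSO, with signal loss indicating reduced viability.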
In the case of `c1ccc(Nc2cccc3ccccc23)cc1`, the result was inactive.

On to `Nc1cccc(N)n1`, for which the call was inactive.

As for `CC(CCC(=O)O)(c1ccc(O)cc1)c1ccc(O)cc1`, the call was inactive.

Consider `Cc1c(C(=O)c2c[nH]n(C)c2=O)ccc(S(C)(=O)=O)c1C1=NOCC1`, for which the compound was classed as inactive.

On to `C1CNCCN1`, for which the compound was called inactive.

System in the next experiment: not listed separately
Kind of experiment: CCTE_Shafer_MEA_dev_AB: CCTE's Alamar Blue Assay for Cytotoxicity in the Neural Network Formation Assay, Shafer Lab (AID 2284083).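 Note: twelve days of exposure from plating with re-dosing on DIV 5 and 9.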 Summed up:
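Fluorescent resazurin reduction serves as the viability read-out, with DMSO as negative control and baseline. Cells were primary rat cortical neurons grown on MEA plates and dosed from day 0 to day 12, treatment renewed on DIV 5 and 9.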
As to `Cc1noc(NS(=O)(=O)c2ccc(N)cc2)c1C`, the compound was classed as inactive.

As to `CCCCNS(=O)(=O)c1ccccc1`, the outcome was inactive.

As for `Cc1c(C(=O)c2c[nH]n(C)c2=O)ccc(S(C)(=O)=O)c1C1=NOCC1`, the compound was called inactive.

As to `COC(=O)[C@H](Cc1ccccc1)NC(=O)[C@@H](N)CC(=O)O` (H-Asp-Phe-OMe), the compound was classed as inactive.

Take `C[N+](C)(C)CCCNS(=O)(=O)C(F)(F)C(F)(F)C(F)(F)C(F)(F)C(F)(F)C(F)(F)C(F)(F)C(F)(F)F`: the AC50 was 15 µM (active) and 7.64 µM (active).

As usually defined, the AC50 is the midpoint of the concentration-response curve, whichever way the signal moves.
